Assay results from the supplement of paper PMC13380429.

How the values were obtained:
[1] = test system: Vero E6 infected with SARS-CoV-2; experiment: morphology score (similarity to uninfected cells); higher = more like uninfected cells; conditions: 24 h
[2] = test system: Vero E6 infected with SARS-CoV-2; experiment: SARS-CoV-2 infection rate relative to infected DMSO; higher = more infection, active = 60 or less; conditions: 24 h

Row | SMILES | morphology score [1] | SARS-CoV-2 infection rate [2]
1 | CC(=O)Oc1ccccc1C(=O)Oc1cccc(CO[N+](=O)[O-])c1 (10 µM) | 0.178 | 101% (inactive)
2 | CNC(=O)c1ccc(N2C(=S)N(c3cnc(C#N)c(C(F)(F)F)c3)C(=O)C23CCC3)cc1F [apalutamide] (10 µM) | 0.0169 | 109% (inactive)
3 | Cc1ccc(C(=O)NCCCCCC(=O)Nc2ccccc2N)cc1 (0.833333 µM) | -0.0541 | 120% (inactive)
4 | C[C@@H](O)[C@H]1C(=O)N2C(C(=O)O)=C(SCCNC=N)C[C@H]12 [imipenem] (10 µM) | -0.161 | 114% (inactive)
5 | CC1(C)[C@H]2CC[C@]1(C)[C@@H](O)[C@H]2O [cis-exo-camphanediol-2,3] (10 µM) | 0.0601 | 106% (inactive)
6 | CN1C(C)(C)CCCC1(C)C [pempidine] (10 µM) | 0.0949 | 96% (inactive)
7 | CCc1cc(C(C)=O)c(O)cc1OCCCCCC(C)(C)c1nn[nH]n1 (10 µM) | 0.0736 | 100% (inactive)
8 | O=C(Nc1ccc(Cl)cc1)Nc1ccc(Cl)c(Cl)c1 [triclocarban] (10 µM) | 0.0739 | 98.5% (inactive)
9 | CN(C)CCCO[C@@H]1[C@H]2OC(C)(C)O[C@H]2O[C@@H]1[C@H](O)CO [amiprilose] (10 µM) | -0.0292 | 104% (inactive)
10 | Ic1cc(-c2ccccc2)ncn1 [4-iodo-6-phenylpyrimidine] (10 µM) | 0.254 | 81.5% (inactive)
11 | COc1cccc(-c2cc(NCc3ccc4c(c3)OCO4)nc(N)n2)c1 (10 µM) | -0.021 | 111% (inactive)
12 | Fc1ccc(C(OCCN2CCN(CCCc3ccccc3)CC2)c2ccc(F)cc2)cc1 [vanoxerine] (0.833333 µM) | 0.275 | 86% (inactive)
13 | CC(C)c1cccc2c1OC(C(C)C)C(=S)N2CC(=O)O (centres undefined) (10 µM) | 0.0177 | 102% (inactive)
14 | Cc1ccc(N(CC2=NCCN2)c2cccc(O)c2)cc1 [phentolamine] (10 µM) | -0.00261 | 98% (inactive)
15 | N[C@@H](Cc1cc(I)c(Oc2ccc(O)c(I)c2)c(I)c1)C(=O)O [liothyronine] (10 µM) | 0.106 | 108% (inactive)
16 | N=C(N)NC(=O)c1cnccn1 [pyrazinoylguanidine] (10 µM) | 0.0685 | 108% (inactive)
17 | On1ncc(C2CCNCC2)c1-c1cccc(-c2ccccc2)c1 (10 µM) | 0.0231 | 108% (inactive)
18 | NS(=O)(=O)c1cc2c(cc1Cl)N=CNS2(=O)=O [chlorothiazide] (10 µM) | -0.179 | 106% (inactive)
19 | CC(C)C(N)C(=O)O (stereo in doubt) [L-valine] (10 µM) | 0.0236 | 109% (inactive)
20 | C[C@]12CCC(=O)C=C1CC[C@@H]1[C@@H]2[C@@H](O)C[C@@]2(C)[C@H]1CC[C@]2(O)C(=O)CO [hydrocortisone] (10 µM) | -0.144 | 122% (inactive)
21 | Cn1c(=O)c2c(ncn2CC(O)CO)n(C)c1=O (centres undefined) [dyphylline] (10 µM) | 0.0342 | 96% (inactive)
22 | CCCCCNC(=N)N/N=C/c1c[nH]c2ccc(OC)cc12 [tegaserod] (10 µM) | 0.0727 | 100% (inactive)
23 | NC(=O)c1cnc2[nH]ccc2c1N[C@@H]1[C@@H]2CC3C[C@H]1C[C@@](O)(C3)C2 (10 µM) | 0.174 | 106% (inactive)
24 | COc1ccc2cc(CCC(C)=O)ccc2c1 [nabumetone] (10 µM) | 0.0377 | 118% (inactive)
25 | C=C(NC(=O)C(=C)NC(=O)c1csc(C2=N[C@@H]3c4csc(n4)[C@H]4NC(=O)c5csc(n5)[C@H]([C@](C)(O)[C@@H](C)O)NC(=O)[C@H]5CSC(=N5)/C(=C/C)NC(=O)[C@H]([C@@H](C)O)NC(=O)c5csc(n5)[C@]3(CC2)NC(=O)[C@H](C)NC(=O)C(=C)NC(=O)[C@H](C)NC(=O)[C@H]([C@@H](C)CC)N[C@@H]2C=Cc3c([C@H](C)O)cc(nc3[C@H]2O)C(=O)O[C@@H]4C)n1)C(N)=O [thiostrepton] (10 µM) | 0.148 | 92.5% (inactive)
26 | Cc1cc(Nc2ncnc3ccc(-c4ccc(CNCCS(C)(=O)=O)o4)cc23)ccc1Oc1ccn2ncnc2c1 [HER2-Inhibitor-1] (10 µM) | 0.174 | 95% (inactive)
27 | CC(OC(=O)OC1CCCCC1)OC(=O)C1=C(CSc2nnnn2CCN(C)C)CS[C@@H]2[C@H](NC(=O)Cc3csc(N)n3)C(=O)N12 (some centres undefined) [cefotiam-cilexetil] (10 µM) | -0.0288 | 109% (inactive)
